Bioassay records as filed in PubChem.
KB-3-1 tox: KB-3-1 parental cell cytotoxicity; KB-3-1 viability, CellTiter-Glo ATP luminescence, 72 h; Potency, µM (titrated, usually from 46.1 µM), hits mostly cytotoxic; 400,000 compounds, 1.4% hits; AID 1347075; further: nearly all actives have a fitted effect of over 60% in size
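Screening of KB-3-1 cells (DMEM, 10% FBS, phenol-red free) ran from lowest to highest compound concentration; after 72 h at 37 °C viability was read luminescently and curves fitted.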
IL-1B inflam inh: inhibitors of inflammasome signaling (IL-1 beta secretion) | 360,000 compounds, 4.7% hits | THP-1 LPS/ATP IL-1B secretion, AlphaLISA, 16 h; stronger effect = lower value | activity change, % at 57.5 µM; in the data active means activity change below about -50%; inconclusive means mostly about -30% to -49%
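THP-1 cells pretreated 1 hr with compounds (up to 57.5 uM final), then stimulated with LPS (250 ng/mL final) plus ATP (1.25 mM final); secreted IL-1B measured by AlphaLISA after 16 hr, decreased signal indicating inhibition.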
KB-V1 MDR tox: KB-V1 MDR subline cytotoxicity; KB-V1 MDR cells viability, CellTiter-Glo, 72 h; Potency, µM (top dose mostly 46.1 µM), actives largely listed as cytotoxic; 400,000 compounds, 3.4% hits; AID 1347076; further: nearly all actives have a fitted effect of over 60% in size
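KB-V1 cells (P-gp-expressing MDR subline of KB-3-1) in phenol-red-free DMEM with 10% FBS were exposed to library compounds over a concentration series for 72 h at 37 degrees C. Viability read by CellTiter-Glo luminescence; concentration-effect curves fitted after normalization.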
SW480 rereplic: inducers of DNA re-replication in SW480 colon cancer cells | SW480 DNA re-replication, Hoechst DNA content imaging, 48 h | Potency, µM (titrated, usually from 46.1 µM), actives largely listed as activators | 340,000 compounds, 1.8% hits | AID 624297; further: nearly all actives have a fitted effect of over 55% in size
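Hoechst fluorescence of nuclei (405 nm excitation, 500-530 nm emission) measured by plate-scanning imager after 48 hr compound exposure at 37 C; re-replication scored as increased number of nuclei with elevated intensity.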
MCF10A rerep: DNA re-replication induction in MCF 10a cells; MCF 10A DNA re-replication, Hoechst nuclear intensity, 48 h; Potency, µM (series often up to 46.1 µM), most hits filed as activators; 350,000 compounds, 2.9% hits; AID 624296; further: nearly all actives have a fitted effect of over 50% in size
A number is an active result; i = inactive; ? = inconclusive; nt = no result given; [ ] = another dose, or the depositor's remark. A selection: hits, their analogues and other compounds. The true share with any hit is near 9.9%. Unless noted, the call rests on the fitted dose curve; in most records, active means well fitted curve in the direction sought with a large enough effect; inconclusive means small, poorly fitted or top-dose-only effect, or another doubt; inactive means no such curve, though single readings can be large; an effect the other way counts as inactive or inconclusive.

SMILES	KB-3-1 tox	IL-1B inflam inh	KB-V1 MDR tox	SW480 rereplic	MCF10A rerep
Cc1ccc2c(c1)c1c(c(=O)n(-c3cccc(Cl)c3)c(=O)n1CC(=O)N1CCCC1)n2C	i	nt	i	nt	nt
COc1ccc(C(CNC(=O)c2cc3ccccc3cc2OC)N2CCCC2)cc1 (centres undefined)	i	i	4.6µM	i	i
CC12CCC3c4ccc(O)cc4CCC3C1CCC2=O (centres undefined)	i	i	?	i	i
Cc1cc(=O)oc2c3c(cc(OCC(=O)NC(C)C)c12)OC(C)(C)CC3	i	i	i	i	i
COc1ccc(-c2nnn(CC(=O)N(CC(=O)NC3CCCC3)Cc3cccs3)n2)cc1OC	i	i	11.6µM	i	i
CCc1cccc(CC)c1NC(=O)COC(=O)CC1c2ccccc2CCN1S(=O)(=O)c1ccc(F)cc1 (centres undefined)	i	i	18µM	i	i
O=C(Nc1ccc(Cl)cc1)/C(=C/c1cccc(O)c1)c1nc2ccccc2s1	2.9µM	-101	?	21µM	4.1µM
O=C(C1CCN(S(=O)(=O)c2ccc(Cl)s2)CC1)N1CCN(c2ccccc2)CC1	i	i	18µM	i	i
COc1ccc(NC(=O)CSc2nnc(-c3ccc(OC)cc3)s2)cc1	i	nt	i	nt	nt
On1c(-c2ccc(Cl)cc2)nc2ccccc21	i	i	i	i	i
N#Cc1c(N2CCN(C(=O)c3ccccc3)CC2)nc(-c2ccccc2)c2c1CCCC2	?	?	?	i	?
O=C1CC(C(=O)N(c2cccc(F)c2)C(C(=O)NC2CCCC2)c2ccccn2)CS1 (centres undefined)	i	i	i	i	i
O=C(COC(=O)c1cc2ccccc2oc1=O)Nc1cccc(Br)c1	i	i	i	i	i
COc1cccc(/C=C2\NC(=O)NC2=O)c1O	i	-50.4	i	i	i
O=C1S/C(=C\c2ccc(O)c([N+](=O)[O-])c2)C(=O)N1c1ccccc1Cl	i	i	i	i	1.6µM
Cc1cc(=O)n2c(sc3ccccc32)c1C#N	i	i	i	23µM	?
CC(CCc1ccccc1)NC(=O)C1CCN(S(=O)(=O)N2CCCCC2)CC1 (centres undefined)	i	-56.2	?	i	i
Cc1ccc(C)c(Oc2nc3c(c(=O)n(C)c(=O)n3C)n2Cc2ccccc2)c1	i	nt	?	nt	nt
Cc1ccc(NC(=O)COc2ccc(Cl)cc2Cl)cc1S(=O)(=O)N1CCOCC1	i	-57	?	i	i
O=C(Nc1ccc2oc(-c3ccccc3)nc2c1)C1CCCO1 (centres undefined)	?	i	?	i	i
Cc1cccc(Nc2nnc(SCC(=O)Nc3cccnc3Cl)s2)c1	i	i	14.6µM	i	i
COc1ccccc1C1=NOC(COc2ccc3c(C)cc(=O)oc3c2)C1 (centres undefined)	1.16µM	i	18.4µM	8.2µM	1.64µM
CCCS(=O)(=O)NC(=O)C1(C)CCN(C(=O)c2snnc2C)C1 (centres undefined)	i	i	i	nt	nt
CC1(C)Cc2nc3sc4c(=O)n(CC(=O)NCc5ccccc5)cnc4c3cc2CO1	2.6µM	i	3.7µM	?	6.5µM
NS(=O)(=O)c1ccc(CCNC(=O)CN2CCC(Cc3ccccc3)CC2)cc1	?	i	i	i	i
SMILES	KB-3-1 tox	IL-1B inflam inh	KB-V1 MDR tox	SW480 rereplic	MCF10A rerep
CCOc1ccc(C(=O)OCC(=O)Nc2cccnc2Cl)cc1OCC	i	i	18.4µM	i	i
CO/N=C/C(=N\Nc1ccc(OC)cc1)C(=O)c1ccc(OC)cc1	?	i	12µM	?	i
CC(C)(C)OC(=O)N1CCC(c2nnc(SCc3ccccc3F)o2)CC1	i	nt	?	nt	nt
O=C(NCc1ccc(F)cc1)c1cnc(Cl)c(Cl)c1	i	-79	i	i	i
c1ccc(-c2nc(NC3CCCC3)c3ccccc3n2)cc1	?	-63	?	i	i
O=C(Nc1cccc2nsnc12)c1ccc(-c2cccc(Cl)c2)o1	i	i	i	i[9.22 µM]	5.8µM
CCOC(=O)C1CCN(S(=O)(=O)c2ccc3c(c2)N(C(C)=O)CC(C)S3)CC1 (centres undefined)	?	i	?	i	i
COc1ccc(C(=O)/C=C/c2ccc(C)cc2)c(OC(=O)c2ccc([N+](=O)[O-])cc2)c1	?	?	i	i[9.22 µM]	?
CN(Cc1c(F)cccc1Cl)c1nnnn1-c1ccccc1	i	i	21µM	i	i
Cc1occc1C(=O)NCCCCNC(=O)c1ccoc1C	?	i	i	i	?
CCCOc1ccc2c(c1)C(=NN=C(N)N)c1cc(OCCC)ccc1-2	?	-97.0	?	18.4µM	?
